Bioassay records: PubChem BioAssay, National Center for Advancing Translational Sciences (NCATS)
Only some compounds are listed: those with a hit (about 18% of all), similar ones and a draw of the others.
Gal4-VP16 FLuc – counter-screen for ROR gamma inhibitors: Gal4-VP16 reporter; actives 3.5% (n = 310,000); Drosophila S2 Gal4-VP16 UAS-luciferase, luminescence, 20 h; Potency, µM (top dose mostly 53.6 µM), most hits filed as inhibitors;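 note: Gal4-VP16 expression switched on by copper sulfate through the metallothionein promoter; nearly all actives have a fitted effect of over 50% in size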
IL-1B inflam inh – blocks inflammasome-driven IL-1 beta release. THP-1 LPS/ATP IL-1B secretion, AlphaLISA, 16 h; active compounds read low. activity change, % at 57.5 µM. actives 4.7% (n = 360,000); in the data active = activity change below about -50%; inconclusive = mostly about -30% to -49%
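THP-1 cells pretreated 1 hr with compounds (up to 57.5 uM final), then stimulated with LPS (250 ng/mL final) plus ATP (1.25 mM final); secreted IL-1B measured by AlphaLISA after 16 hr, decreased signal indicating inhibition.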
TDP1 cell CPT – DT40-hTDP1 cell growth loss with CPT; chicken DT40 Tdp1-/-;hTDP1 cells + 20 nM CPT, ATP luminescence, 48 h; Potency, µM (top dose mostly 46.2 µM), usual class: inhibitors; actives 12% (n = 420,000); AID 686979; note: nearly all actives have a fitted effect of over 55% in size
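Chicken DT40 Tdp1-/- cells stably complemented with human TDP1 were seeded at 400 cells/well in medium containing 20 nM camptothecin, exposed to pin-transferred compounds, and grown at 37 °C for at least 48 hr. Viability was read as ATP luminescence.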
RORgamma inh – inhibitors of mouse ROR gamma transcriptional activity; P51450; Potency, µM (titrated, usually from 53.6 µM), actives largely listed as inhibitors; Drosophila S2 Gal4-RORgamma UAS-luciferase reporter, 20 h; actives 5.4% (n = 310,000); note: nearly all actives have a fitted effect of over 60% in size
Target sequence (P51450 whole entry, looked up, the tested form may be a part): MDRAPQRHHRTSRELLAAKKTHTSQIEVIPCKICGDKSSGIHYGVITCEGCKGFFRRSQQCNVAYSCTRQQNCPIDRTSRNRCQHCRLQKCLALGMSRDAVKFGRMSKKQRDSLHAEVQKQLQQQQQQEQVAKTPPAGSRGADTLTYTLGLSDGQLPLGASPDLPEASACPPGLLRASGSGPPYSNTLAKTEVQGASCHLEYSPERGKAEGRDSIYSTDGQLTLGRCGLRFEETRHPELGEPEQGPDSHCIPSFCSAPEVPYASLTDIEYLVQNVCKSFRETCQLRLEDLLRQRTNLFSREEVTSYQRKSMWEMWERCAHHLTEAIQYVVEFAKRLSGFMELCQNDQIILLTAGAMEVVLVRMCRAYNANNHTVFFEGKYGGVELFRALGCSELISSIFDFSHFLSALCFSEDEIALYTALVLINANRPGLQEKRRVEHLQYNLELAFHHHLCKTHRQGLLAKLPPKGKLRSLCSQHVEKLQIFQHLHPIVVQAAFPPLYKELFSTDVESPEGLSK
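Drosophila S2 cells stably expressing Gal4-DBD/mouse RORγ fusion under metallothionein promoter plus UAS-luciferase; compound 1 h, then 700 uM CuSO4 induction for 20 h at ambient temperature; inhibition read as reduced luminescence.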
LDHA block – inhibitors of human lactate dehydrogenase A. purified LDHA, NADH/diaphorase-resazurin fluorescence; active compounds read low. activity change, % (values are at about 110 or 230 µM). actives 0.15% (n = 480,000). P00338; in the data active = activity change below about -30%; inconclusive = mostly about -25% to -30%
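LDH5 2 nM; NADH 0.06 mM, pyruvate 0.2 mM; 200 mM Tris pH 7.4, EDTA, Tween-20; 5 min RT. Detection: diaphorase 0.133 mg/mL + resazurin 37 µM, fluorescence ex540/em590 at 0 and 20 min; normalized to enzyme-free and DMSO wells.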
TDP1 cell noCPT – qHTS for Inhibitors of human tyrosyl-DNA phosphodiesterase 1 (TDP1): qHTS in cells in absence of CPT; AID 686978, 2013; actives 15% (n = 420,000); Potency, µM (titrated, usually from 46.2 µM), most hits filed as inhibitors; DT40 Tdp1-/- hTDP1 cells, no CPT, ATP luminescence, 48 h; note: nearly all actives have a fitted effect of over 55% in size
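Chicken DT40 Tdp1-/- cells stably complemented with human TDP1 were seeded at 400 cells/well with DMSO in place of 20 nM camptothecin. After compound pinning, cells grew at least 48 hr at 37 °C; viability read by CellTiter-Glo luminescence.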
Hits are given with their value; i = inactive; ? = inconclusive; nt = not tested or not shown. Unless noted, calls come from the whole dose curve; as a rule, active = well fitted curve in the direction sought with a large enough effect; inconclusive = small, poorly fitted or top-dose-only effect, or another doubt; inactive = no such curve, though single readings can be large; an effect the other way counts as inactive or inconclusive.

SMILES	Gal4-VP16 FLuc	IL-1B inflam inh	TDP1 cell CPT	RORgamma inh	LDHA block	TDP1 cell noCPT
CCN1CCN(c2ccc(S(=O)(=O)N3CCOCC3)cc2NC(=O)C(C)Oc2cccc(Cl)c2)CC1 (stereo unspecified)	nt	?	?	nt	i	?
COc1cccc(-n2cc(C(=O)O)c3c2C(c2cccc(OC)c2OC)CC(=O)N3)c1 (stereo unspecified)	nt	nt	nt	nt	i	nt
CC(=NNC(=O)c1ccncc1)c1ccc2ccccc2c1O	nt	i	4.1µM	nt	i	4.6µM
Cc1ccc(NC(=S)NCC2CCCO2)c(OC(F)F)c1 (stereo unspecified)	?	i	i	11µM	i	i
CCc1ccc(NC(=O)c2cnc(N3CCOCC3)c3ccccc23)cc1	nt	nt	nt	nt	i	nt
O=C(O)c1ccc(N2C(=O)/C(=C/C=C/c3ccccc3)SC2=S)cc1	i	i	i	i	i	i
CC(C)n1nc(C(=O)OCc2nc(N)nc(Nc3ccccc3)n2)c2ccccc2c1=O	nt	nt	nt	nt	i	nt
O=C(NCc1cccs1)c1cnccn1	nt	nt	nt	nt	i	nt
Cc1nn(C)c(C(=O)NC(=S)Nc2ccccc2Br)c1Cl	14µM	?	i	8.9µM	i	i
CN(C)CCCC(C)(O)C(Cc1ccccc1)c1ccccc1 (stereo unspecified)	i	i	?	i	i	21µM
CC(OC(=O)c1ccccc1O)C(=O)Nc1ccc2c(c1)OCO2 (stereo unspecified)	nt	nt	nt	nt	i	nt
CCc1nnc(NC(=O)c2cc(-c3ccc(C)cc3)nc3ccccc23)s1	nt	nt	nt	nt	i	nt
CC(C)(Cc1c[nH]c2ccccc12)NCC(O)COc1ccccc1C#N (stereo unspecified)	i	nt	21.1µM	i	nt	23.7µM
Cc1nnc(SCC(=O)N2c3ccccc3CC2C)s1 (stereo unspecified)	i	i	i	i	i	i
CCCC(=O)Nc1cc(C(=O)NCc2ccccc2)ccc1S(=O)(=O)c1ccc(Cl)cc1	nt	nt	21µM	nt	i	21µM
O=C(NC(=S)Nc1ccc(Oc2ccccc2)cc1)c1ccc(Cl)cc1	?	-54	?	8.9µM	i	23µM
C1CNC(CN2CCOCC2)C1 (stereo unspecified)	nt	nt	nt	nt	i	nt
Cc1cc(/C=C(\C#N)C(=O)NCCc2c[nH]c3ccccc23)c(C)n1C	i	?	?	?	i	?
Cc1ccc(NS(=O)(=O)c2cc([N+](=O)[O-])ccc2N/N=C/c2sc(N3CCOCC3)nc2-c2ccccc2)c(C)c1	i	i	21µM	i	i	18µM
N#CCCn1c(SCC(=O)Nc2ccc(N3CCCCC3)cc2)nc2ccccc21	nt	nt	nt	nt	i	nt
COc1cc(OC)cc(C2=Cc3ccccc3C(CC(C)=O)N2c2ccc(-c3cccs3)cc2)c1 (stereo unspecified)	nt	i	?	nt	i	21µM
Cc1ccc2oc(C(=O)N(Cc3ccc(Cl)cc3)Cc3ccco3)cc(=O)c2c1	nt	nt	nt	nt	i	nt
Cn1ccnc1C(NC(=O)Cc1ccc(Cl)cc1Cl)c1ccccc1F (stereo unspecified)	nt	nt	nt	nt	i	nt
COCCCNC(=S)N1CCCN(c2nc3c(C)c(C)ccc3cc2C#N)CC1	i	i	i	i	i	i
N#CC1=C(N)C(C#N)(C#N)[C@H](c2c(F)cccc2F)[C@H]2CC3(CC=C12)OCCO3	i	i	?	i	i	16.4µM
SMILES	Gal4-VP16 FLuc	IL-1B inflam inh	TDP1 cell CPT	RORgamma inh	LDHA block	TDP1 cell noCPT
O=C(NCCc1ccccn1)c1cc(-c2cccc3ccccc23)nc2ccccc12	?	i	26µM	?	i	?
CCOc1ccc(N2CC(C(=O)Nc3ccc(Cl)cn3)CC2=O)cc1 (stereo unspecified)	nt	nt	nt	nt	i	nt
O=C(Nc1ccc(S(=O)(=O)N2CCCCC2)cc1)C1CCCN(C(=O)c2ccc(Cl)cc2)C1 (stereo unspecified)	i	i	?	i	i	21µM
Oc1cc2cc(-c3csc(-c4ccc(F)cc4)n3)cc3c2n1CCC3	nt	nt	?	nt	i	20µM
COc1ccc(CN(C)C(=O)c2n[nH]c(=O)c3ccccc23)cc1F	nt	nt	nt	nt	i	nt
CC1C/C(=N\Nc2ccc(S(N)(=O)=O)cc2[N+](=O)[O-])CC(C)(C)C1 (stereo unspecified)	?	-79	?	?	i	?
COc1ccc(-c2noc(C(C)NC(=O)c3ccco3)n2)cc1OC (stereo unspecified)	i	i	i	?	i	i
